Measurements taken from PubChem BioAssay AID1159580 (chemical genetic matrix, 2015).
Where “and” joins values, the source holds several entries; their conditions need not be identical. Identical values can stand only once. About 2,000 (36%) of roughly 5,500 compounds were called active. Another 18% or so got no clear call; they are omitted. Rule as the data show it: active = normalized growth mostly below about 0.91 (no sharp cut-off); inconclusive = no clear call, values can overlap the other calls; inactive = mostly above about 0.92. This is one part of the list.

Test: chemical genetic growth profiling, strain panel (AID 1159580);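 also: tested at 20 µM; growth read once vehicle control cultures reached saturation at 30 °C; 1 = growth at the plate median or of vehicle wells; lower values mean less growth of the strain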
Settings: growth OD

Measured: normalized growth

C=C1C(N)CC2CC1C2(C)C (stereo not given)
inactive: S. cerevisiae deletion strains, locus YAL021C, strain ccr4, active compounds read low 1.01 | S. cerevisiae deletion strains, locus YAL026C, strain drs2, active compounds read low 1.01 | S. cerevisiae deletion strains, locus YAL030W, strain snc1, active compounds read low 1.01 | S. cerevisiae deletion strains, locus YBL061C, strain skt5, active compounds read low 1 | S. cerevisiae deletion strains, locus YBR009C, strain hhf1, active compounds read low 1.01 | S. cerevisiae deletion strains, locus YBR021W, strain FUR4, active compounds read low 1 | S. cerevisiae deletion strains, locus YBR023C, strain chs3, active compounds read low 0.985 | S. cerevisiae deletion strains, locus YBR171W, strain sec66, active compounds read low 0.99 | S. cerevisiae deletion strains, locus YBR229C, strain ROT2, active compounds read low 1.01 | S. cerevisiae deletion strains, locus YBR231C, strain swc5, active compounds read low 0.999 | S. cerevisiae deletion strains, locus YBR279W, strain paf1, active compounds read low 0.997 | S. cerevisiae deletion strains, locus YCL011C, strain gbp2, active compounds read low 0.983 | S. cerevisiae deletion strains, locus YCL016C, strain dcc1, active compounds read low 1.01 | S. cerevisiae deletion strains, locus YCL029C, strain bik1, active compounds read low 1.02 | S. cerevisiae deletion strains, locus YCL069W, strain vba3, active compounds read low 0.996 | S. cerevisiae deletion strains, locus YCR088W, strain abp1, active compounds read low 0.989 | S. cerevisiae deletion strains, locus YDL005C, strain med2, active compounds read low 0.991 | S. cerevisiae deletion strains, locus YDL035C, strain GPR1, active compounds read low 0.994 | S. cerevisiae deletion strains, locus YDL040C, strain nat1, active compounds read low 0.994 | S. cerevisiae deletion strains, locus YDL074C, strain BRE1, active compounds read low 1.02 | S. cerevisiae deletion strains, locus YDL101C, strain DUN1, active compounds read low 1.03 | S. cerevisiae deletion strains, locus YDL134C, strain PPH21, active compounds read low 1.03 | S. cerevisiae deletion strains, locus YDL185W, strain tfp1, active compounds read low 1.01 | S. cerevisiae deletion strains, locus YDL192W, strain arf1, active compounds read low 0.996 | S. cerevisiae deletion strains, locus YDR001C, strain nth1, active compounds read low 1 | S. cerevisiae deletion strains, locus YDR069C, strain doa4, active compounds read low 0.98 | S. cerevisiae deletion strains, locus YDR101C, strain arx1, active compounds read low 0.979 | S. cerevisiae deletion strains, locus YDR137W, strain rgp1, active compounds read low 1 | S. cerevisiae deletion strains, locus YDR150W, strain NUM1, active compounds read low 0.998 | S. cerevisiae deletion strains, locus YDR159W, strain sac3, active compounds read low 0.975 | S. cerevisiae deletion strains, locus YDR162C, strain NBP2, active compounds read low 1.01 | S. cerevisiae deletion strains, locus YDR195W, strain ref2 0.977 | S. cerevisiae deletion strains, locus YDR297W, strain sur2, active compounds read low 1 | S. cerevisiae deletion strains, locus YDR318W, strain mcm21, active compounds read low 1 | S. cerevisiae deletion strains, locus YDR334W, strain swr1, active compounds read low 0.99 | S. cerevisiae deletion strains, locus YDR335W, strain msn5, active compounds read low 0.995 | S. cerevisiae deletion strains, locus YDR388W, active compounds read low 1 | S. cerevisiae deletion strains, locus YDR392W, strain spt3, active compounds read low 1.01 | S. cerevisiae deletion strains, locus YDR502C, strain sam2, active compounds read low 1.04 | S. cerevisiae deletion strains, locus YEL003W, strain gim4, active compounds read low 0.998 | S. cerevisiae deletion strains, locus YEL037C, strain rad23, active compounds read low 0.99 | S. cerevisiae deletion strains, locus YEL061C, strain CIN8 (second series), active compounds read low 1.01 | S. cerevisiae deletion strains, locus YER015W, strain faa2, active compounds read low 0.99 | S. cerevisiae deletion strains, locus YER016W, strain bim1, active compounds read low 0.994 | S. cerevisiae deletion strains, locus YER110C, active compounds read low 1.02 | S. cerevisiae deletion strains, locus YER111C, strain swi4, active compounds read low 0.989 | S. cerevisiae deletion strains, locus YER155C, strain BEM2 (second series), active compounds read low 1 | S. cerevisiae deletion strains, locus YER155C, strain BEM2, active compounds read low 1 | S. cerevisiae deletion strains, locus YER167W, strain BCK2, active compounds read low 1 | S. cerevisiae deletion strains, locus YFR010W, strain ubp6, active compounds read low 1.01 | S. cerevisiae deletion strains, locus YGL078C, strain dbp3, active compounds read low 1.04 | S. cerevisiae deletion strains, locus YGL086W, strain mad1, active compounds read low 1 | S. cerevisiae deletion strains, locus YGL167C, strain pmr1, active compounds read low 0.99 | S. cerevisiae deletion strains, locus YGL173C, strain kem1, active compounds read low 0.998 | S. cerevisiae deletion strains, locus YGL227W, strain vid30, active compounds read low 1 | S. cerevisiae deletion strains, locus YGL240W, strain doc1, active compounds read low 0.994 | S. cerevisiae deletion strains, locus YGL248W, strain PDE1, active compounds read low 1.04 | S. cerevisiae deletion strains, locus YGL253W, strain hxk2, active compounds read low 1 | S. cerevisiae deletion strains, locus YGR078C, strain PAC10, active compounds read low 1.04 | S. cerevisiae deletion strains, locus YGR135W, strain pre9, active compounds read low 1.06 | S. cerevisiae deletion strains, locus YGR252W, strain gcn5, active compounds read low 1.09 | S. cerevisiae deletion strains, locus YHR013C, strain ard1, active compounds read low 1 | S. cerevisiae deletion strains, locus YHR027C, strain rpn1, active compounds read low 0.996 | S. cerevisiae deletion strains, locus YHR030C, strain SLT2, active compounds read low 0.996 | S. cerevisiae deletion strains, locus YHR079C, strain IRE1 (second series), active compounds read low 1.01 | S. cerevisiae deletion strains, locus YHR079C, strain IRE1, active compounds read low 0.994 | S. cerevisiae deletion strains, locus YHR094C, strain hxt1, active compounds read low 1.02 | S. cerevisiae deletion strains, locus YHR129C, strain ARP1, active compounds read low 1.01 | S. cerevisiae deletion strains, locus YHR142W, strain chs7, active compounds read low 1.01 | S. cerevisiae deletion strains, locus YHR200W, strain rpn10, active compounds read low 1.03 | S. cerevisiae deletion strains, locus YIL066C, strain RNR3, active compounds read low 1.01 | S. cerevisiae deletion strains, locus YIL073C, strain SPO22, active compounds read low 1.06 | S. cerevisiae deletion strains, locus YIL125W, strain kgd1, active compounds read low 1.01 | S. cerevisiae deletion strains, locus YIR030C, strain dcg1, active compounds read low 0.996 | S. cerevisiae deletion strains, locus YJL092W, strain hpr5, active compounds read low 0.995 | S. cerevisiae deletion strains, locus YJL095W, strain BCK1 (second series), active compounds read low 1.02 | S. cerevisiae deletion strains, locus YJL095W, strain BCK1, active compounds read low 1.05 and 0.98 | S. cerevisiae deletion strains, locus YJL115W, strain asf1, active compounds read low 0.99 | S. cerevisiae deletion strains, locus YJL129C, strain trk1, active compounds read low 1.01 | S. cerevisiae deletion strains, locus YJL134W, strain LCB3, active compounds read low 1 | S. cerevisiae deletion strains, locus YJL154C, strain vps35, active compounds read low 0.998 | S. cerevisiae deletion strains, locus YJL164C, strain tpk1, active compounds read low 0.997 | S. cerevisiae deletion strains, locus YJL166W, strain qcr8, active compounds read low 0.997 | S. cerevisiae deletion strains, locus YJL168C, strain set2, active compounds read low 1.01 | S. cerevisiae deletion strains, locus YJL187C, strain SWE1 (second series), active compounds read low 1.05 | S. cerevisiae deletion strains, locus YJL187C, strain SWE1, active compounds read low 0.997 | S. cerevisiae deletion strains, locus YJR066W, strain TOR1, active compounds read low 0.953 | S. cerevisiae deletion strains, locus YKL009W, strain mrt4, active compounds read low 0.998 | S. cerevisiae deletion strains, locus YKL068W, active compounds read low 1.01 | S. cerevisiae deletion strains, locus YKL085W, strain MDH1 (second series), active compounds read low 1.01 | S. cerevisiae deletion strains, locus YKL085W, strain MDH1, active compounds read low 1.01 | S. cerevisiae deletion strains, locus YKL160W, strain elf1, active compounds read low 0.998 | S. cerevisiae deletion strains, locus YKL190W, strain CNB1, active compounds read low 1.01 | S. cerevisiae deletion strains, locus YKR001C, strain vps1, active compounds read low 1.01 | S. cerevisiae deletion strains, locus YKR026C, strain gcn3, active compounds read low 0.999 | S. cerevisiae deletion strains, locus YKR091W, strain srl3, active compounds read low 0.996 | S. cerevisiae deletion strains, locus YLL001W, strain dnm1, active compounds read low 1 | S. cerevisiae deletion strains, locus YLL026W, active compounds read low 0.983 | S. cerevisiae deletion strains, locus YLL041C, strain sdh2, active compounds read low 1.02 | S. cerevisiae deletion strains, locus YLR027C, strain aat2, active compounds read low 0.985 | S. cerevisiae deletion strains, locus YLR039C, strain RIC1, active compounds read low 1.06 | S. cerevisiae deletion strains, locus YLR058C, strain SHM2, active compounds read low 1.02 | S. cerevisiae deletion strains, locus YLR102C, strain apc9, active compounds read low 1 | S. cerevisiae deletion strains, locus YLR113W, strain HOG1, active compounds read low 0.975 | S. cerevisiae deletion strains, locus YLR221C, strain rsa3, active compounds read low 1 | S. cerevisiae deletion strains, locus YLR258W, strain gsy2, active compounds read low 0.993 | S. cerevisiae deletion strains, locus YLR262C, strain YPT6 (second series), active compounds read low 1.02 | S. cerevisiae deletion strains, locus YLR268W, strain sec22, active compounds read low 0.992 | S. cerevisiae deletion strains, locus YLR320W, strain mms22, active compounds read low 1 | S. cerevisiae deletion strains, locus YLR342W, strain FKS1, active compounds read low 0.994 | S. cerevisiae deletion strains, locus YLR357W, strain rsc2, active compounds read low 0.968 | S. cerevisiae deletion strains, locus YLR370C, strain arc18, active compounds read low 0.986 | S. cerevisiae deletion strains, locus YLR371W, strain rom2, active compounds read low 1 | S. cerevisiae deletion strains, locus YLR384C, strain iki3, active compounds read low 0.999 | S. cerevisiae deletion strains, locus YLR418C, strain cdc73, active compounds read low 1.05 | S. cerevisiae deletion strains, locus YML016C, strain PPZ1, active compounds read low 1.01 | S. cerevisiae deletion strains, locus YML032C, strain rad52, active compounds read low 1 | S. cerevisiae deletion strains, locus YML120C, strain ndi1, active compounds read low 1.01 | S. cerevisiae deletion strains, locus YML124C, strain tub3, active compounds read low 0.999 | S. cerevisiae deletion strains, locus YMR058W, strain fet3, active compounds read low 1 | S. cerevisiae deletion strains, locus YMR078C, strain ctf18, active compounds read low 1.01 | S. cerevisiae deletion strains, locus YMR125W, strain sto1, active compounds read low 0.982 | S. cerevisiae deletion strains, locus YMR129W, active compounds read low 1.02 | S. cerevisiae deletion strains, locus YMR205C, strain PFK2, active compounds read low 0.997 | S. cerevisiae deletion strains, locus YMR223W, strain ubp8, active compounds read low 1.02 | S. cerevisiae deletion strains, locus YMR231W, strain pep5, active compounds read low 0.995 | S. cerevisiae deletion strains, locus YMR263W, strain SAP30, active compounds read low 1.02 | S. cerevisiae deletion strains, locus YMR307W, strain GAS1, active compounds read low 0.976 | S. cerevisiae deletion strains, locus YNL067W, strain RPL9B, active compounds read low 1.03 | S. cerevisiae deletion strains, locus YNL071W, strain lat1, active compounds read low 0.999 | S. cerevisiae deletion strains, locus YNL153C, strain GIM3, active compounds read low 1.04 | S. cerevisiae deletion strains, locus YNL183C, strain NPR1, active compounds read low 0.957 | S. cerevisiae deletion strains, locus YNL209W, strain ssb2, active compounds read low 0.978 | S. cerevisiae deletion strains, locus YNL233W, strain BNI4, active compounds read low 1.04 | S. cerevisiae deletion strains, locus YNL248C, strain rpa49, active compounds read low 1.02 | S. cerevisiae deletion strains, locus YNL250W, strain rad50, active compounds read low 1.03 | S. cerevisiae deletion strains, locus YNL271C, strain bni1, active compounds read low 1.01 | S. cerevisiae deletion strains, locus YNL298W, strain CLA4, active compounds read low 1.01 | S. cerevisiae deletion strains, locus YNL307C, strain MCK1, active compounds read low 1.02 | S. cerevisiae deletion strains, locus YNL322C, strain KRE1 (second series), active compounds read low 0.983 | S. cerevisiae deletion strains, locus YNR049C, strain mso1, active compounds read low 0.992 | S. cerevisiae deletion strains, locus YNR052C, strain pop2, active compounds read low 1.03 | S. cerevisiae deletion strains, locus YOL012C, strain htz1 1.56 | S. cerevisiae deletion strains, locus YOL147C, strain pex11, active compounds read low 1.01 | S. cerevisiae deletion strains, locus YOR001W, strain rrp6, active compounds read low 1.01 | S. cerevisiae deletion strains, locus YOR061W, strain CKA2, active compounds read low 1.01 | S. cerevisiae deletion strains, locus YOR069W, strain VPS5, active compounds read low 1.01 | S. cerevisiae deletion strains, locus YOR070C, strain gyp1, active compounds read low 0.98 | S. cerevisiae deletion strains, locus YOR080W, strain dia2, active compounds read low 0.998 | S. cerevisiae deletion strains, locus YOR083W, strain WHI5, active compounds read low 0.994 | S. cerevisiae deletion strains, locus YOR106W, strain vam3, active compounds read low 1.01 | S. cerevisiae deletion strains, locus YOR136W, strain idh2, active compounds read low 1.01 | S. cerevisiae deletion strains, locus YOR144C, strain elg1, active compounds read low 1 | S. cerevisiae deletion strains, locus YOR184W, strain ser1, active compounds read low 0.995 | S. cerevisiae deletion strains, locus YOR231W, strain MKK1, active compounds read low 0.969 | S. cerevisiae deletion strains, locus YOR265W, strain rbl2, active compounds read low 0.981 | S. cerevisiae deletion strains, locus YOR270C, strain vph1, active compounds read low 1.03 | S. cerevisiae deletion strains, locus YOR290C, strain snf2, active compounds read low 0.994 | S. cerevisiae deletion strains, locus YOR316C, strain cot1, active compounds read low 1.02 | S. cerevisiae deletion strains, locus YPL051W, strain arl3, active compounds read low 0.972 | S. cerevisiae deletion strains, locus YPL078C, strain atp4, active compounds read low 1 | S. cerevisiae deletion strains, locus YPL106C, strain sse1, active compounds read low 0.963 | S. cerevisiae deletion strains, locus YPL240C, strain hsp82, active compounds read low 0.996 | S. cerevisiae deletion strains, locus YPL256C, strain CLN2, active compounds read low 1.01 | S. cerevisiae deletion strains, locus YPR119W, strain clb2, active compounds read low 1 | S. cerevisiae deletion strains, locus YPR141C, strain kar3, active compounds read low 0.993 | S. cerevisiae deletion strains, locus YPR163C, strain tif3, active compounds read low 1.01 | S. cerevisiae deletion strains, locus YPR167C, strain met16, active compounds read low 1.01 | S. cerevisiae deletion strains, strain wtn01, active compounds read low 0.986 | S. cerevisiae strains, strain wild type, active compounds read low 1.02
